This passage reports Potency and activity, negative = inhibition results from PubChem BioAssay AID504332 (National Center for Advancing Translational Sciences (NCATS), 2011).

Hit rate of the full screen: of about 350,000 compounds, about 31,000 (8.9%) were called active. A call without a number means that no potency is given here. Roughly 15% stayed inconclusive and do not appear here. The sample as a whole holds a higher share of actives than the screen did. Where a structure was tested more than once in an assay, its records may differ in their call. Values without a mark were called inactive. Calls follow the shape of the dose curve; as a rule, active = well fitted inhibition curve with a large enough effect; inconclusive = small, poorly fitted or top-dose-only effect; inactive = no such curve, though single readings can be large or run the other way.
Potency is read from the fitted curve at half-maximal effect.

The target in this assay is Histone-lysine N-methyltransferase EHMT2 (Homo sapiens) (UniProt Q96KQ7). Put plainly: qHTS Assay for Inhibitors of Histone Lysine Methyltransferase G9a. Also: nearly all actives have a fitted effect of over 75% in size. To be noted: G9a H3K9 monomethylation, AlphaScreen, 2 h; series mostly up to 59 µM. In a few lines: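 Quantitative HTS format: methyltransferase activity on a biotin-tagged H3K9 peptide is measured by AlphaScreen, using a rabbit anti-monomethyl-H3K9 antibody with streptavidin donor and anti-IgG acceptor beads. Final levels are 20 nM enzyme, 500 nM peptide, 20 uM SAM; 2 h RT.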
Chain of Histone-lysine N-methyltransferase EHMT2 (Homo sapiens) (Q96KQ7 913-1193 limits assumed): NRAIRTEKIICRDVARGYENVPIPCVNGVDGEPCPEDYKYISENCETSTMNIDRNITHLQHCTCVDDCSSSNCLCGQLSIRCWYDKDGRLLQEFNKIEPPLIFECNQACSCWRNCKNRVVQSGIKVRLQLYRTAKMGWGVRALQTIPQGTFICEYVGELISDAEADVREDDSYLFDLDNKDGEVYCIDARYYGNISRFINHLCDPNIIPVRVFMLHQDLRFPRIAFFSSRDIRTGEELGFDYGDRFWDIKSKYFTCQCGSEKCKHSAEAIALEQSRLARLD
As for `COc1cccc(CNC(=O)c2ccc3c(Cl)c4c(nc3c2)CCCC4)c1`, the Potency entry was “inactive”.

Turning to `CC(CC(=O)N1CCN(c2ccccc2)CC1)c1ccccc1` (configuration not stated), the Potency entry is “inactive”.

Consider `Cc1ccc(C(=O)N2CCc3cc(CNC(=O)c4ccc(Br)cc4)ccc32)cc1`, for which the Potency entry was “inactive”.

Take `CCOC(=O)N1CCN(Cc2nc(N)nc(Nc3ccc(C)cc3)n2)CC1`: the activity, negative = inhibition was -23.8% [at 2.33 µM].

In the case of `COC(=O)c1ccc(CNC(=O)c2ccc3oc(C(C)C)nc3c2)cc1`, the Potency result was “inactive”.

For `Cc1cccc(N2C(=O)SC(SC(=Nc3ccccc3)Nc3ccccc3)C2=O)c1` (configuration not stated), the Potency is 3.55 µM (active).

Turning to `CN1CCN(C(c2cc3cc4c(cc3[nH]c2=O)OCCO4)c2nnnn2C2CCCC2)CC1` (configuration not stated), the Potency entry was “inactive”.

For `COc1cccc(OC)c1C(=O)NC(=S)NCc1ccco1`, the activity, negative = inhibition is -48.7% [at 102 µM].

Regarding `CN(CCc1ccccn1)C(=O)c1ccc(OC2CCN(Cc3ccccn3)CC2)cc1`, the activity, negative = inhibition is 24.7% [at 0.501 µM].

On to `O=C(NC1CCCC1)C(=O)c1c[nH]c2ccccc12`, for which the Potency result is “inactive”.

Turning to `O=C(NCCSc1ccccc1)c1ccco1`, the Potency result was “inactive”.

For `CN(C)c1nc(=Nc2cccc(Cl)c2)ss1`, the Potency is 6.31 µM (active).

As to `O=C(CCN1c2ccccc2Sc2ccccc21)Nc1ccccc1`, the Potency was 50.1 µM (active).

On to `CCOC(=O)N1CCC(N2Cc3cccc(C(=O)Nc4c(C)cccc4CC)c3C2=O)CC1`, for which the Potency result was “inactive”.

In the case of `COc1ccc(NC(C)=O)cc1NC(=O)CN1CCN(c2ccc(F)cc2)CC1`, the Potency entry was “inactive”.

For `O=C(Nc1cccc2cccnc12)c1cccc(N2C(=O)CCC2=O)c1`, the Potency entry was “inactive”.

In the case of `O=C(NCc1cccs1)c1ccc2c(c1)ncn2C1CCCC1`, the Potency was 50.1 µM (active).

`Cc1ccc(S(=O)(=O)n2nc(-c3ccc(Cl)cc3)nc2NCc2ccccc2)cc1`: the Potency result is “inactive”.

Regarding `CSc1ccccc1-c1nnc(NC(=O)c2ccc3c(c2)OCCO3)o1`, the Potency result is “inactive”.

Turning to `CCc1nnc(SCc2nc(-c3cccc(C)c3)oc2C)c2cc3sc(C)cc3n12`, the Potency result is “inactive”.

With `O=C(CCc1ccccc1)NNC(=O)c1ccc(Br)cc1`, the activity, negative = inhibition is 2.57% [at 102 µM].

In the case of `Cc1ccc(CSCC2Nc3ccc(C(=O)N4CCN(c5ccc(F)cc5)CC4)cc3NC2=O)cc1` (configuration not stated), the Potency is 2.24 µM (active).

Consider `COc1ccc(-c2cn(-c3ccc(C)cc3)c(=O)n2CC(=O)Nc2ccc(OC)c(OC)c2)cc1`, for which the Potency result was “inactive”.

With `CCc1nnc(NC(=O)c2cc(S(=O)(=O)N3CCCCC3)ccc2C)s1`, the Potency result was “inactive”.

For the compound `O=C(NC1CCN(Cc2ccccc2)CC1)c1c(F)cccc1F`, the Potency entry is “inactive”.

As to `COc1cc(/C=N/O)cc(Br)c1OS(=O)(=O)c1ccc(C)cc1`, the Potency result was “inactive”.

In the case of `O=C(c1ccco1)N1CCN(C(=O)c2cc(-c3ccccc3F)no2)CC1`, the activity, negative = inhibition is -5.83% [at 102 µM].

As for `COc1ccc(C)cc1NC(=O)COCc1cc(-c2cccs2)on1`, the Potency result was “inactive”.

Consider `COc1ccccc1CNC(=O)c1ccc(NC(=O)N2CC(C)Sc3ccccc32)cc1` (configuration not stated), for which the Potency entry was “inactive”.

For `CC(=O)NC12CC3CC(C1)CC(C(=O)N1CCN(C(=O)c4ccco4)CC1)(C3)C2`, the Potency entry was “inactive”.

Regarding `CC(=O)NC(Cc1c[nH]c2ccccc12)C(=O)O` (configuration not stated), the Potency result is “inactive”.

On to `CCN(CC)c1ccc(NC(=O)CN2CCN(CC(=O)Nc3ccc(Cl)cc3)CC2)cc1`, for which the Potency was 7.08 µM (active).

Turning to `O=C(Nc1ccccc1Cl)N1CCC(CN2CCCC2)CC1`, the Potency result was “inactive”.

With `Cn1cc(CCC(=O)NCc2ccc3c(c2)OCO3)c2ccccc21`, the Potency was 25.1 µM (active).

Take `COc1ccc(S(=O)(=O)N2CCC(C(=O)NCCC(=O)NCc3cccc(OC)c3)CC2)cc1`: the Potency entry is “inactive”.

In the case of `Cc1cccc(C(=O)Nc2ccc(-c3nc4ccccc4s3)c(C)c2)c1`, the Potency result is “inactive”.

As to `CCn1cc(C(=O)NCCCN2CCCCCC2)c(=O)c2cc(S(=O)(=O)N3CCc4ccccc4C3)ccc21`, the Potency is 31.6 µM (active).

For `COc1cc(C)ccc1OCCSc1nc2ccc(NC(=O)c3ccc(C)cc3)cc2s1`, the Potency entry is “inactive”.

On to `COc1ccc(-c2noc(CSc3nnc(-c4ccccc4)n3-c3ccc(F)cc3)n2)c(OC)c1`, for which the Potency entry is “inactive”.

Turning to `NC(=O)c1ccc(Nc2ccc3c(c2)CCC3)c([N+](=O)[O-])c1`, the Potency result was “inactive”.

As for `CCc1nc(Nc2ccc3nccnc3c2)c2oc3ccccc3c2n1`, the Potency result is “inactive”.

As to `O=C(O)c1cccc2c1C(=O)N(C1CCCC1)C2`, the activity, negative = inhibition was -7.12% [at 102 µM].

For the compound `OC(COc1ccc(Br)cc1)CN1CCCC1` (configuration not stated), the Potency entry was “inactive”.

Regarding `CC1=CC(C)(C)Nc2ccc(OC(=O)CN3C(=O)C4CCCCC4C3=O)cc21` (configuration not stated), the Potency entry is “inactive”.

On to `O=C(CN1CCCSc2ccccc21)N1CCN(S(=O)(=O)c2cccc(F)c2)CC1`, for which the activity, negative = inhibition is 15.4% [at 12.7 µM].

As for `C/C(=N\NC(=O)CC(C)C)c1c(C(F)(F)F)[nH]n(-c2nc3ccccc3s2)c1=O`, the Potency entry is “inactive”.

Consider `Nc1ccc(N=Nc2ccccc2Cl)c(N)n1`, for which the Potency was 28.2 µM (active).

As to `COc1ccc(Cn2c(=S)[nH]c3cc(C(=O)NCCCN4CCOCC4)ccc3c2=O)cc1`, the Potency is 10 µM (active).

Consider `CCOC(=O)CNC(=O)N1c2ccccc2Sc2ccccc21`, for which the activity, negative = inhibition was 20.2% [at 102 µM].

Regarding `O=C1N/C(=N\N=C\c2ccco2)SC1Cc1ccc(F)cc1` (configuration not stated), the Potency result is “inactive”.

For `COc1cc2ccccc2cc1C(=O)N1CCOCC1`, the Potency entry is “inactive”.

For `CCOc1ccc(C(CC(=O)O)NC(=O)Cc2ccccc2)cc1OC` (configuration not stated), the Potency entry is “inactive”.

Regarding `C=CS(=O)c1sc(Cl)c(N2CCOCC2)c1[N+](=O)[O-]` (configuration not stated), the Potency was 1.58 µM (active).

On to `O=C(C[n+]1cc(-c2ccc(Cl)c(Cl)c2)n2c1CCC2)c1cccs1`, for which the Potency entry was “inactive”.

In the case of `COc1ccc(CCNC(=S)N2CCN(S(=O)(=O)c3ccc(F)cc3)CC2)cc1`, the activity, negative = inhibition was -16.1% [at 0.501 µM].

`Cc1ccc2c(c1)N(CC(=O)NCCc1ccc(Cl)cc1)C(=O)c1cccnc1O2`: the Potency result was “inactive”.

For `CC(=O)c1c(N)n(C)c(=O)n(C)c1=O`, the Potency result is “inactive”.

Consider `COc1cccc(OCC(O)CNC(=O)c2oc3c(C)c(C)ccc3c2C)c1` (configuration not stated), for which the Potency result was “inactive”.

For `CCc1ccc(NC(=O)NC(C)c2ccc3c(c2)OCO3)cc1` (configuration not stated), the Potency result is “inactive”.

Take `Cc1ccc(C2CCN(C(=O)c3cnn(-c4ccccc4Cl)c3C3CCN(C(=O)OC(C)(C)C)CC3)C2)cc1` (configuration not stated): the Potency result is “inactive”.

Turning to `Fc1cc(F)c2nc(Nc3nc4c(F)cccc4s3)sc2c1`, the Potency result is “inactive”.

On to `O=[N+]([O-])c1ccc(N2CCN(CC(O)COc3ccccc3)CC2)cc1` (configuration not stated), for which the Potency entry was “inactive”.

Consider `O=C(NCCc1ccc(Cl)cc1)c1ccc2c(c1)N(Cc1ccc(F)cc1)C(=O)CS2`, for which the Potency result is “inactive”.

For the compound `O=C(CC1C(=O)NCCN1Cc1ccc(-c2ccccc2)cc1)NCC1CCOCC1` (configuration not stated), the Potency result is “inactive”.

For the compound `Cc1nc(-c2ccc(F)cc2)c(CC(=O)N(C)CC(=O)Nc2c(C)cccc2C)s1`, the Potency result was “inactive”.

Regarding `CCCn1c(=O)c2[nH]c(-c3ccc(OCC(=O)NCCN)cc3)nc2n(CCC)c1=O`, the Potency was 14.1 µM (active) and the activity, negative = inhibition is 32.3% [at 12.7 µM].

Consider `CCC(CC)c1nnc(NC(=O)C2CCN(C(=O)c3ccco3)CC2)s1`, for which the Potency is 3.98 µM (active).

Regarding `COc1cccc(-c2n[nH]c3c2C(c2cccc(O)c2)N(C)C3=O)c1` (configuration not stated), the Potency result was “inactive”.

Regarding `CN(CC(=O)Nc1ccccc1C(F)(F)F)C(=O)Cc1ccccc1F`, the Potency is 50.1 µM (active).

Regarding `CC(/C=C/c1ccco1)=N/NC(=O)C1COc2ccccc2O1` (configuration not stated), the Potency was 56.2 µM (active).

Turning to `Cc1sc2c(c1C)c(=O)n(-c1ccccc1)c(=O)n2CC(=O)NCC1CCCO1` (configuration not stated), the activity, negative = inhibition was 8.85% [at 102 µM].

Regarding `Clc1cccc(N=C2NN=C(c3ccc4c(c3)OCCO4)CS2)c1`, the Potency was 14.1 µM (active).

Take `C/C(=N\OC(=O)c1ccccc1)c1c(C)nc2cc(C)ccn12`: the Potency is 50.1 µM (active).

Take `CC(NCc1cccs1)C(=O)Nc1cc(Cl)cc(Cl)c1` (configuration not stated): the Potency is 5.01 µM (active).

As for `COc1cc2ccccc2cc1C(=O)Nc1ccccc1C`, the Potency entry was “inactive”.

With `CN1CCN(c2ccc(S(=O)(=O)N3CCCCC3)cc2NC(=O)Cc2ccccc2F)CC1`, the Potency result is “inactive”.

As for `COC(=O)c1ccc(C(=O)OC)c(NC(=S)N2CCN(c3cc(Cl)ccc3C)CC2)c1`, the Potency entry was “inactive”.

In the case of `Cn1c(COc2ccccc2C(C)(C)C)nc2ccccc21`, the Potency result was “inactive”.

As to `Cc1ccc(Oc2ccc(N)cc2)cc1`, the Potency is 50.1 µM (active).

Regarding `COCC(C)N=CC1=C(O)CC(C)(C)CC1=O` (configuration not stated), the Potency entry is “inactive”.

For the compound `CCCCC[C@H]1CN(C2CCCCC2)C(=O)[C@@H]1CC(=O)NCc1ccc(OC)cc1`, the Potency entry is “inactive”.

On to `FC(F)(F)c1cc(Nc2nc3ccccc3c3nncn23)ccc1Cl`, for which the Potency result was “inactive”.

For `CCc1ccccc1NC(=O)CN(C)C(=O)c1cc(C2CC2)nn1-c1ccccc1`, the activity, negative = inhibition is 14.2% [at 12.7 µM].

Take `COc1ccc2cc(-c3nc(Cl)c4c5c(sc4n3)CC(C)CC5)c(=O)oc2c1` (configuration not stated): the Potency result is “inactive”.

Take `CN(C)CCOC(=O)C(c1ccccc1)C1(O)CCCC1` (configuration not stated): the activity, negative = inhibition was 4.21% [at 2.33 µM].

For `COc1ccc(N2CC(NS(=O)(=O)c3ccc4ccccc4c3)CC2=O)cc1` (configuration not stated), the Potency entry was “inactive”.

`CCOc1ccc(Nc2oc(/C=C/c3ccc(F)cc3)nc2C#N)cc1`: the Potency entry was “inactive”.

Consider `CCc1noc(C)c1C(=O)Nc1nc(-c2ccccc2)cs1`, for which the Potency result is “inactive”.

As for `CCOc1ccc2nc(N3CCCC(C(=O)Nc4cc(C)ccc4C)C3)sc2c1` (configuration not stated), the Potency result was “inactive”.

`CCOC(=O)c1[nH]c2ccccc2c1N=C(C)N(CC)CC`: the Potency entry was “inactive”.

On to `Cn1c(=O)n(C)c2cc(S(=O)(=O)Nc3ccc(F)cc3)ccc21`, for which the Potency result is “inactive”.
